Results published in ChEMBL document CHEMBL3988442, “University of Dundee, Small-Polar-MMV Screening Library” (2021).
Hit rate of the full screen: of about 48,000 compounds, about 13,000 (27%) showed an effect of 50% or more. This is one part of the list.

Tested on: Wolbachia pipientis
Test: Anti-Wolbachia Cell-Based Screen
Assay type: functional
Parameters: scale not given: in the data most compounds retested in dose-response had high values
Settings: 5 µM

| SMILES | Percent Effect [%] |
| --- | --- |
| CCc1nn(C)c(Cl)c1CN1CCCC2(CC1)CN(C)C(=O)O2 (centres undefined) | 89.96 |
| Cc1occc1-c1nc(NC2CCCC2)ncc1-c1ccccn1 | 77.82 |
| Cc1cccc(N2CCN(CCC(=O)NCc3nnc[nH]3)CC2)c1 | -0.9949 |
| O=c1cc(CN2C[C@H]3CC[C@@H]2CN(Cc2ccccc2)C3)[nH]c(=O)[nH]1 | 2.734 |
| c1cc(-c2c[nH]c([C@@H]3COCCN3C3CCCCC3)n2)ccn1 | -0.01712 |
| O=C(C1CCCC1)N1CCn2c(nnc2C2CCCNC2)C1 (centres undefined) | 107.7 |
| O=C(c1ccoc1)N1CCCCC1c1nc[nH]n1 (centres undefined) | 11.28 |
| COCCCN(C)C(=O)c1nnn(-c2ccccc2Cl)c1C | -5.685 |
| CC1CCN(C)c2ccccc2N1C(=O)c1ccc(=O)n(C)c1 (centres undefined) | -5.744 |
| CN(Cc1cccs1)C(=O)c1ccc(N2CCOCC2)c(F)c1 | -5.296 |
| Cc1cc(C(=O)N2CCOC[C@H](Oc3cccnc3)C2)c(C(F)(F)F)o1 | 3.665 |
| CCN(CC1CCOC1)C(=O)NCc1nnc2n1CCC2 (centres undefined) | 118.1 |
| CCc1c(C)nn(CCNC(=O)C2CCCN(C(=O)N(C)C)C2)c1C (centres undefined) | -3.279 |
| CN(C)C(=O)Cc1ccc(NC(=O)NC2CCCC2)cc1 | 20.91 |
| CS(=O)(=O)c1ccc(CNC(=O)NCc2cc[nH]n2)cc1 | 1.077 |
| CC(C)=CCN1C[C@H]2CC[C@@H]1CN(C(=O)c1ccc3c(c1)OCO3)C2 | 36 |
| CN(CCN1CCCCCC1)c1nccc(N2CCC(O)C2)n1 (centres undefined) | 17.45 |
| CCC(C)N(Cc1ccsc1)C(=O)c1ccc2[nH]nnc2c1 (centres undefined) | 109 |
| Cc1ccc2cc(CNCCN3CCCC3)c(=O)[nH]c2c1 | 112.1 |
| NC(=O)C1CN(c2ccc3c(Cl)ccnc3c2F)CCO1 (centres undefined) | -12.11 |
| Cc1cc(C(C)NC(=O)c2cnc3onc(C)c3c2)c(C)o1 (centres undefined) | 7.597 |
| COCCC1(C(=O)O)CCCN(CC(=O)NCCc2ccccc2)C1 (centres undefined) | -1.604 |
| Cc1cc(C(=O)N2CCC3(C2)CN(c2cccnc2)C(=O)CN3C)[nH]n1.O=C(O)C(F)(F)F.O=C(O)C(F)(F)F (centres undefined) | 112 |

| SMILES | Percent Effect [%] |
| --- | --- |
| Cc1cc(CSc2ccccn2)on1 | -1.483 |
| CN(C)S(=O)(=O)NCc1cccnc1Oc1ccccc1F | -2.54 |
| Cc1nc(CSCCC(=O)NCc2ccncc2)cs1 | 95.93 |
| CCN(CC(=O)N(C)C)C(=O)c1cc(-c2cccc(Cl)c2)no1 | -0.1751 |
| O=C(O)c1ccccc1-c1c(-c2ccccc2)ncn1C[C@H]1CCCN1 | -12.22 |
| Cn1cc(-c2ncnc3c2CCN(C(=O)c2cscn2)CC3)cn1 | 121.2 |
| Cl.O=C1CC(NCc2cnc(N3CCCC3)nc2)CN1c1ccccc1 (centres undefined) | 36.64 |
| COCc1ccc(C(=O)N2CC[C@H](O)[C@@H](n3ccnc3)CC2)cc1 | 113.2 |
| CC(C)Oc1cccc(-c2nc3c([nH]2)CCCNC3=O)c1 | 99.49 |
| Cc1nccn1CC1CCCN(Cc2ccc(-c3cccnc3)cc2)C1 (centres undefined) | 30.54 |
| CC(C)[C@H](NS(C)(=O)=O)C(=O)NCc1cc(-c2ccccc2)nn1C | 107.7 |
| COc1ccc(CNC(=O)CN2CCc3ccccc32)cc1 | 5.049 |
| CCc1ncc(C(=O)N2CCCOC(Cn3cccn3)C2)cn1 (centres undefined) | 5.482 |
| COCCCC1(CO)CCCN(Cc2ccc(F)c(OC)c2)C1 (centres undefined) | -7.879 |
| COc1ccccc1OCc1nc2cc3c(cc2c(=O)o1)OCCCO3 | -14.32 |
| O=C(C1CCOCC1)N1CC[C@@H](O)[C@@H]1Cc1ccccc1 | 90.42 |
| COc1cc(C)ccc1OCCC(=O)N1CCCC1Cn1cccn1 (centres undefined) | 6.133 |
| CC(C)c1nc(C2CCCN(C(=O)CN(C)S(C)(=O)=O)C2)no1 (centres undefined) | -21.51 |
| Cc1ccc(NC(=O)NCC(c2cnn(C)c2)N(C)C)c(C)c1 (centres undefined) | -2.112 |
| CS(=O)(=O)N1C[C@H](NC(=O)c2ccno2)[C@@H]2OCCC[C@@H]21 | 97.34 |
| Cc1cccc2c1nc(CCO)n2-c1ccc(N)nc1 | -17.09 |
| Cc1sc2nc(CCN)nc(N3CC(N4CCCCC4)C3)c2c1C | 3.569 |
| Cc1ccsc1CNc1ccc(C(=O)N2CCNC(=O)C2)cn1 | -3.195 |

| SMILES | Percent Effect [%] |
| --- | --- |
| Nc1nc(CNc2ncnc3c2CCN(Cc2ccoc2)CC3)cs1 | -10.72 |
| CCS(=O)(=O)N1CCc2ccc(NC(=O)NC3CCCCC3)cc21 | 108.5 |
| COc1cc(CNc2nc(C(F)(F)F)no2)cc(OC)c1OC | 5.574 |
| CCCNC(=O)C1CCN(CC2(O)CCC(C)CC2)CC1 (centres undefined) | -9.033 |
| CN(C)CC(=O)N1CCOC2(CCCN(c3ncccc3F)C2)C1.O=C(O)C(F)(F)F.O=C(O)C(F)(F)F (centres undefined) | 6.33 |
| Cc1cc2c(o1)CC(C)(C)CC2NC(=O)CNC(=O)C1CC1 (centres undefined) | 15.35 |
| Cc1cc(N2CCN(c3ccc(=O)[nH]n3)CC2)nc(-c2ccncc2)n1 | 110.1 |
| O=C(CN1CCCC(c2ccn[nH]2)C1)Nc1nncs1 (centres undefined) | 12 |
| CC(NC(=O)CCC(=O)c1cccs1)c1nnc2n1CCCCC2 (centres undefined) | -1.581 |
| CCCNC(=O)c1ccc(S(=O)(=O)NC2(COC)CCCC2)cc1 | -2.263 |
| COc1ccc(C(CNC(=O)c2cnc(C)cn2)N2CCOCC2)cc1 (centres undefined) | 15.25 |
| CSc1ccccc1C(=O)Nc1ccc(OC2CCN(C)CC2)cc1 | 4.435 |
| CN1CCN(C(=O)c2ccccc2)CC(Cc2cc(N(C)C)ncn2)C1 (centres undefined) | 80.45 |
| Cc1nn(C)c2nc(N(C)CCN(C)C)sc12 | -12.15 |
| Cc1ccccc1CNC(=O)N1C[C@H]2C[C@H](C(=O)N3CCCC3)[C@@H](C1)O2 | 2.79 |
| COc1ccc(Cc2ncc3c(n2)CN(C(=O)C(C)(C)OC)C3)cc1 | 70.44 |
| COCCN1CCC(NC(=O)C/C=C/c2ccc(C(C)C)cc2)CC1 | -16.81 |
| COC(=O)CSCc1nc(-c2ccc(Cl)cc2)no1 | -16.66 |
| FC(F)(F)c1ccc(-c2noc3c2CN(CC2CCCO2)CC3)cc1 (centres undefined) | -4.107 |
| Cn1ccnc1C(O)c1ccccc1N1CCN(Cc2cccs2)CC1 (centres undefined) | 123.9 |
| OC1CCN(C2CCN(c3ccc(Cn4ccnc4)cn3)CC2)CC1 | 89.01 |
| O=C(c1cnc(Nc2ccccc2)nc1)N1CCCC2(CCNC2)C1 (centres undefined) | -3.033 |
| Cc1nc(CNC(C)c2cccc(S(=O)(=O)N(C)C)c2)no1 (centres undefined) | -7.216 |
